This is an account of results in paper PMC7862700, “An all-to-all approach to the identification of sequence-specific readers for epigenetic DNA modifications on cytosine”.

Holding throughout (experiment): DAPPL (digital affinity profiling via proximity ligation, sequencing); 10 mM Tris-HCl pH 7.5, 50 mM NaCl, 1 mM DTT, 4% glycerol, room temperature, 30 min; GST-TFs on glutathione beads, 16-mer random dsDNA library, 0.1% formaldehyde crosslink after washing; high values mean tight binding
What all share (conditions): protein: recombinant; tags: N-terminal GST; dsDNA, one strand shown

The target in one assay is T1, FLI1 (Homo sapiens, UniProt Q01543 1-452).
T1 sequence: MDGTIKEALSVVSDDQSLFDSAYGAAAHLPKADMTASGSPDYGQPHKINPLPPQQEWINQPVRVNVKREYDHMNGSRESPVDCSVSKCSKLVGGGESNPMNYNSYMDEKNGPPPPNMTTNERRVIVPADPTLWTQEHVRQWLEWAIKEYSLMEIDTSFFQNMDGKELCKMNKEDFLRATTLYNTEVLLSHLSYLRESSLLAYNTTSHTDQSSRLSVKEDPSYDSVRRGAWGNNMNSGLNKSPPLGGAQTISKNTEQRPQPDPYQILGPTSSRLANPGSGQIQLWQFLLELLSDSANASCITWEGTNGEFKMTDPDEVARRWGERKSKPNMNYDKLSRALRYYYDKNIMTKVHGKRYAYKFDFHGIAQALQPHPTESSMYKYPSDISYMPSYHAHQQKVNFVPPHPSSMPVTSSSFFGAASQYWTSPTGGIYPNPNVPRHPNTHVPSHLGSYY
In a few lines:
(§1)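 Pools were built from human transcription factors expressed in yeast as GST fusions, captured on glutathione beads and DNA-barcoded, along with a tag-only sample. Incubation with 200 nmole of a 16-mer random double-stranded DNA library lasted 30 min at room temperature in Tris/NaCl/DTT/glycerol buffer, and was followed by washing, 0.1% formaldehyde crosslinking, proximity ligation, PCR amplification and Illumina NextSeq500 sequencing. Binding signal is the quotient of each hexamer's read frequency for a factor and its frequency for the tag-only sample.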

For another assay, the target named is T2, GABPA (Homo sapiens, UniProt Q06546 1-454).
T2 sequence: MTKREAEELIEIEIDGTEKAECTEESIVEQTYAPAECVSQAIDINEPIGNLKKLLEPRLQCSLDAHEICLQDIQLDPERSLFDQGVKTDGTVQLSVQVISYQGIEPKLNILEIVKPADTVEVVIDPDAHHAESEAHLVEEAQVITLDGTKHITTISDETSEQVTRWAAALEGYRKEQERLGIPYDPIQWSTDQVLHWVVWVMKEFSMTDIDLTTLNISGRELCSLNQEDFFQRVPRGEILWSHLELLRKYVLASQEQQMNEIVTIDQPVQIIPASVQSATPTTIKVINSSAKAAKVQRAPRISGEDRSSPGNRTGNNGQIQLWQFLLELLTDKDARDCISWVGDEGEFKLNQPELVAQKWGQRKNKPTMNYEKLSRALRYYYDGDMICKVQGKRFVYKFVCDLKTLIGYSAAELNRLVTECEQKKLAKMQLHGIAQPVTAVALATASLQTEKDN
In a few lines: as §1

The next assay concerns the target T3, ERG (Homo sapiens, UniProt P11308 1-479).
T3 sequence: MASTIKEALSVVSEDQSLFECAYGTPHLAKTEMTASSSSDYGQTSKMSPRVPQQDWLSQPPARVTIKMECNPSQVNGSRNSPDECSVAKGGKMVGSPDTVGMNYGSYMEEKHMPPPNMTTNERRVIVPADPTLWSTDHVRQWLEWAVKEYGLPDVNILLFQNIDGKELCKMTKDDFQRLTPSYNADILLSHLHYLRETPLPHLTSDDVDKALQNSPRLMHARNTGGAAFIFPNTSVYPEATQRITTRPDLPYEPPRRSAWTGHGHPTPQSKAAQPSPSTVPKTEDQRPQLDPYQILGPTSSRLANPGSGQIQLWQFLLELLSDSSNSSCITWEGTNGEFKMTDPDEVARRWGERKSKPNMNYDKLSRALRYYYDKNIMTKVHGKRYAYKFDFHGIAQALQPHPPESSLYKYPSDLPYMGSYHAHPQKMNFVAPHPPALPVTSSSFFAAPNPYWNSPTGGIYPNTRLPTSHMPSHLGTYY
In a few lines: as §1

A further assay has as its target T4, EHF (Homo sapiens, UniProt Q9NZC4 1-300).
T4 sequence: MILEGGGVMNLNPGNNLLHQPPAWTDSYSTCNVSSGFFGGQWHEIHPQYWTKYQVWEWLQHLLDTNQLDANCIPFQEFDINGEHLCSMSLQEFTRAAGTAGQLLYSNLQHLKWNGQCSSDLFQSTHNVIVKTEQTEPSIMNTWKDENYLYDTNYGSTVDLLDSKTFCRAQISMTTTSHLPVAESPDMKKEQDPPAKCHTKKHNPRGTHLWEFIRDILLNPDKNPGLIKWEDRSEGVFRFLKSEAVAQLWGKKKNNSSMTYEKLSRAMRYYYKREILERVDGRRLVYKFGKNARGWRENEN
In a few lines: as §1

For another assay, the target named is SPIB (Homo sapiens, UniProt Q01892 1-262). In a few lines: as §1
Chain of SPIB (Q01892 whole entry): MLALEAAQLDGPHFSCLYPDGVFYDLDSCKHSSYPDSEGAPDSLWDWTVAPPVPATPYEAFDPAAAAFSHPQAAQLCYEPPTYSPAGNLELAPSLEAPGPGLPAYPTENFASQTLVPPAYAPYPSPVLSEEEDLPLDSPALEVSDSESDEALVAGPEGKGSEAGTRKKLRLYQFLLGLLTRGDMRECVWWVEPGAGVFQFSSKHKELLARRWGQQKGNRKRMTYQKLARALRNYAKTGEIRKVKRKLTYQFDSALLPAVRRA
A further assay deals with T5, ELK3 (Homo sapiens, UniProt P41970 1-407).
T5 sequence: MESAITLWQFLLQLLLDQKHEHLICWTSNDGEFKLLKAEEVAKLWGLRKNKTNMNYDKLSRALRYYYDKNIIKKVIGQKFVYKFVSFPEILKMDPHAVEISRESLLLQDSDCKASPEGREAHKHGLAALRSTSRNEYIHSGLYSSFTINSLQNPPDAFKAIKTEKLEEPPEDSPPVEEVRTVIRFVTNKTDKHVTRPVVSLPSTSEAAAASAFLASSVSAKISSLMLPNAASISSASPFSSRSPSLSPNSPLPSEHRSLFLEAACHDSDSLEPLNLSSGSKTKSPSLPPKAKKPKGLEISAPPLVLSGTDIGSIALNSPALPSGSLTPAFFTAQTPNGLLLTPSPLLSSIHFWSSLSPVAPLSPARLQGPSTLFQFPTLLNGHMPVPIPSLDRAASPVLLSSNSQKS
In a few lines: as §1

In another assay the target is T6, FEV (Homo sapiens, UniProt Q99581 1-238).
T6 sequence: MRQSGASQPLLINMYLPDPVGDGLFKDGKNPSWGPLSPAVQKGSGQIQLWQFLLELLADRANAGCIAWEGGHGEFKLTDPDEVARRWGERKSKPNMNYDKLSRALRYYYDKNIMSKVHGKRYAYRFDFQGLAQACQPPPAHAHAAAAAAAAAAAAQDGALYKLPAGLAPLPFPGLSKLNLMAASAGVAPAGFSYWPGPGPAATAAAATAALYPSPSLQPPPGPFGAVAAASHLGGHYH
In a few lines: as §1

The next assay deals with ETV5 (Homo sapiens, UniProt P41161 1-510). In a few lines:
as §1

Another assay has as its target T7, SPIC (Homo sapiens, UniProt Q8N5J4 1-248).
T7 sequence: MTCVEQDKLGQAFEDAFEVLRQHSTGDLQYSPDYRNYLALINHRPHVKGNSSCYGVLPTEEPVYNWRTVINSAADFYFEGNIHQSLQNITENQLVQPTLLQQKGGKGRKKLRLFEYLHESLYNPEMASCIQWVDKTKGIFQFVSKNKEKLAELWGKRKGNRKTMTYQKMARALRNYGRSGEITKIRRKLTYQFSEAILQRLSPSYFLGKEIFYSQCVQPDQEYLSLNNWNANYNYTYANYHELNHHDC
In a few lines: as §1

For a further assay, the target named is ETV1 (Homo sapiens, UniProt P50549 1-477). In a few lines: as §1
Chain of ETV1 (P50549 whole entry): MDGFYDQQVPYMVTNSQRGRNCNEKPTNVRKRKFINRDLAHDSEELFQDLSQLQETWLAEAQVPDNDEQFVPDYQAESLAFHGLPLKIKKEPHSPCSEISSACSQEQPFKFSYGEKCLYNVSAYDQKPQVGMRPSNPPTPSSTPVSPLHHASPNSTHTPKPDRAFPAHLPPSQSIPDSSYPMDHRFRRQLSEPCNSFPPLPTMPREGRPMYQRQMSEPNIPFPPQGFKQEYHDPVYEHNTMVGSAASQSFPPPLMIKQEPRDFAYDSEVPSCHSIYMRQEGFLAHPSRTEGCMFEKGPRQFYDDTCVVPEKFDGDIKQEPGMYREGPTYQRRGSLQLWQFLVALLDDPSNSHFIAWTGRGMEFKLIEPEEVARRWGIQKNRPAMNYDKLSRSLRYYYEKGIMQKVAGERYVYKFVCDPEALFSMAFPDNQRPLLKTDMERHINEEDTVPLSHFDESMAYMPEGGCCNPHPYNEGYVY
The next assay deals with T8, ETV3L (Homo sapiens, UniProt Q6ZN32 1-361).
T8 sequence: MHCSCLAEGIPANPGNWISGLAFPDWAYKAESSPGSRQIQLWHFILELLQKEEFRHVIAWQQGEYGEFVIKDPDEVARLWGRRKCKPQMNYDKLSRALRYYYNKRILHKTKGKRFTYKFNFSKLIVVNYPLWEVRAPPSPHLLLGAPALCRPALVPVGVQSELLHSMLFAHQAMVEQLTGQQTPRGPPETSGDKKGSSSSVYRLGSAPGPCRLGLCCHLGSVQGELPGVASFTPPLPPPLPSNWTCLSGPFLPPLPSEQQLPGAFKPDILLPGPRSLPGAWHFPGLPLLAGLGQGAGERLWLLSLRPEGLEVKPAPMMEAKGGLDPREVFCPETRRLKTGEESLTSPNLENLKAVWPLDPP
In a few lines: as §1

Another assay deals with T9, ELF5 (Homo sapiens, UniProt Q9UKW6-2 1-255).
T9 sequence: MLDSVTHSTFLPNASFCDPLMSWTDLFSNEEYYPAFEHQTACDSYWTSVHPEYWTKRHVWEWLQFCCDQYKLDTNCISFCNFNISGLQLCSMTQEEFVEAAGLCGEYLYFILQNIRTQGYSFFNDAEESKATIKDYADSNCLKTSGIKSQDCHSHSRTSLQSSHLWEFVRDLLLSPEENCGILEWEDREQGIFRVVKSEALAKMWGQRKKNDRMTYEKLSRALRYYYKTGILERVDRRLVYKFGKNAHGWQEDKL
In a few lines:
as §1

The target of another assay is T10, ETV3 (Homo sapiens, UniProt P41162-2 1-143).
T10 sequence: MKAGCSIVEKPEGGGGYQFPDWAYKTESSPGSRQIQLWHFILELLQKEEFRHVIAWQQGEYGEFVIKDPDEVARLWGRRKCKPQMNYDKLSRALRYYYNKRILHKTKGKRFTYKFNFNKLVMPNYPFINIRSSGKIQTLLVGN
In a few lines: as §1

Another assay has as its target ETV6 (Homo sapiens, UniProt P41212 1-452). In a few lines:
as §1

Chain of ETV5 (P41161 whole entry): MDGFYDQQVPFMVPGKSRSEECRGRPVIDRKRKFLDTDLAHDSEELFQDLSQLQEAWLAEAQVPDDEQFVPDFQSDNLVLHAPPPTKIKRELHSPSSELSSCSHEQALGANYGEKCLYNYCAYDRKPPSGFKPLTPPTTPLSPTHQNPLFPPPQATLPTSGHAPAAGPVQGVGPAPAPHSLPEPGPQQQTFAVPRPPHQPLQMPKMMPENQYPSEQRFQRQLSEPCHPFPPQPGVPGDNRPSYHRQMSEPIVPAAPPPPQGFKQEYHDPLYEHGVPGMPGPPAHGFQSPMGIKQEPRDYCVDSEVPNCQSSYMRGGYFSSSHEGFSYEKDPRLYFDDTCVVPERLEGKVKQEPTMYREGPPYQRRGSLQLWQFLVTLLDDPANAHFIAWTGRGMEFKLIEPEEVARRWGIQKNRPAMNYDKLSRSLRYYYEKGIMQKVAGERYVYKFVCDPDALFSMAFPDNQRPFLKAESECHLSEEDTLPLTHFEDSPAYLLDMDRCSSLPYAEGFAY
Chain of ETV6 (P41212 whole entry): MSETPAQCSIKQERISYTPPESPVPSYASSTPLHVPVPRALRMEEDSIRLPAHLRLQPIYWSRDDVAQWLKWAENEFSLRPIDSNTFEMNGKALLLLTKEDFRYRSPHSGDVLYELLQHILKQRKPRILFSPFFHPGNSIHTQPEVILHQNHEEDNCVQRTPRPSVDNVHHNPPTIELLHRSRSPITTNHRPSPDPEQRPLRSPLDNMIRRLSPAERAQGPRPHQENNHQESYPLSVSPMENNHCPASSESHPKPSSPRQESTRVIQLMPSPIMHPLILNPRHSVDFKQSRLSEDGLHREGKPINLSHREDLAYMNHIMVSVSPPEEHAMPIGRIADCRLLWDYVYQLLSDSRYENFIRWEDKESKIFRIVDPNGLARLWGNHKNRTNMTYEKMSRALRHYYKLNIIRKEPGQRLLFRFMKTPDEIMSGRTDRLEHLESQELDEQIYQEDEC

For the sequence GTCCGC, the binding signal with FLI1 is 1.1 fold enrichment (6-mer frequency, TF over GST control); with GABPA it was 1 fold enrichment (6-mer frequency, TF over GST control); in the assay with ERG it was 1.04 fold enrichment (6-mer frequency, TF over GST control); with EHF it was 1.05 fold enrichment (6-mer frequency, TF over GST control); with SPIB, 1.03 fold enrichment (6-mer frequency, TF over GST control); in the assay with ELK3, 1.1 fold enrichment (6-mer frequency, TF over GST control). The binding signal in the assay with FEV is 1.04 fold enrichment (6-mer frequency, TF over GST control); in the assay with ETV5 it was 1.07 fold enrichment (6-mer frequency, TF over GST control); in the assay with SPIC it was 1.21 fold enrichment (6-mer frequency, TF over GST control); with ETV1, 1.08 fold enrichment (6-mer frequency, TF over GST control); with ETV3L it was 1.02 fold enrichment (6-mer frequency, TF over GST control); with ELF5, 1.07 fold enrichment (6-mer frequency, TF over GST control). The binding signal with ETV3 was 1.03 fold enrichment (6-mer frequency, TF over GST control); with ETV6, 1.03 fold enrichment (6-mer frequency, TF over GST control).
